PubChem BioAssay AID489042 (NMMLSC, 2010)
Calls of active or inactive are those of the source. Rule as the data show it: active = inhibition score above about 11; inactive = the rest.

Assay: yeast proliferation inhibition, dose response, BY4741, OD595, 24 h (AID 489042)
Conditions: S. cerevisiae BY4741 growth, active compounds read high

Compound	inhibition score
OCC[n+]1c2ccccc2nc2ccc(N3CCOCC3)cc21	0 (inactive)
Cn1c(=O)[nH]c2nncnc2c1=O	0 (inactive)
C[C@]12CCC3C(CC[C@H]4C[C@H](O)CC[C@]34C)C1C[C@@H](CCCCl)[C@@H]2O (stereo not given in full)	10 (inactive)
CNc1ccc2nc3ccccc3[n+](C)c2c1	0 (inactive)
C[n+]1c2ccccc2nc2ccc(NCCO)cc21	0 (inactive)
Cn1c(O)c(C(=Nc2ccc(F)cc2)c2ccccc2Cl)c(=O)n(C)c1=O	10 (inactive)
Nc1cc2nc3ccccc3nc2cc1N	0 (inactive)
Oc1cccc2nc3ccccc3nc12	21 (active)
C=C1C(O)[C@@H]2O[C@]3(CC[C@H](/C=C/C(C)[C@@H]4CC(C)=CC5(O[C@H](C[C@@](C)(O)C(=O)O)CCC5O)O4)O3)CC[C@H]2O[C@@H]1C(O)CC(C)[C@H]1OC2(CCCCO2)CCC1C (stereo not given in full)	21 (active)
C[C@]12CCC3C(CC[C@H]4C[C@H](O)CC[C@]34C)C1CCC2=O (stereo not given in full)	0 (inactive)
O=c1[nH]c(O)c(C=Nc2ccc(F)c(Cl)c2)c(=O)[nH]1	0 (inactive)
CC(=O)O[C@H]1CCC2C3CC[C@H]4[C@@H](O)[C@H](O)CC[C@]4(C)C3CC[C@@]21C (stereo not given in full)	0 (inactive)
C[C@]12CCC3C(CC[C@H]4C[C@@H](O)CC[C@]34C)C1CC[C@@H]2OC(=O)[C@H](N)CCCCN (stereo not given in full)	0 (inactive)
C[C@]12CCC3C(CC[C@H]4C[C@@H](O)CC[C@]34C)[C@H]1CC[C@H]2O (stereo not given in full)	0 (inactive)
C#C[C@]1(O)[C@H](O)CC2C3CC[C@H]4C[C@@H](O)CC[C@]4(C)C3CC[C@@]21C (stereo not given in full)	0 (inactive)
